PubChem BioAssay (EPA / NIEHS)
Records with an inconclusive call do not appear. Calls of active or inactive are those of the source. Rule for the calls: active = hit-call score of the fitted dose curve at least 0.9, where 1 is the maximum; inconclusive = response in the unintended direction; inactive = score below 0.9.

molecular target: human Thyroid Receptor alpha (THRa1), THRA (gene 7067) (UniProt P10827); assay: ATG_THRa1_TRANS: Attagene TRANS-FACTORIAL HepG2 Assay for human Thyroid Receptor alpha (THRa1) (AID 2283014)
Procedure: ATG_TRANS is a cell-based, multiplexed-readout assay that uses HepG2, a human liver cell line, with measurements taken at 24 hours after chemical dosing in a 24-well plate.ATG_THRa1_TRANS is one of 30 assay component(s) measured or calculated from the ATG_TRANS assay. It is designed to make measurements of mRNA induction, a form of inducible reporter, as detected with fluorescence intensity signals by Reverse transcription polymerase chain reaction (RT-PCR) and Capillary electrophoresis technology.Data from the assay component ATG_THRa1_TRANS was analyzed into 1 assay endpoint. This assay endpoint, ATG_THRa1_TRANS, was analyzed in the positive analysis fitting direction relative to DMSO as the negative control and baseline of activity. Using a type of inducible reporter, measures of mRNA for gain-of-signal activity can be used to understand the reporter gene at the transcription factor-level as they relate to the gene THRA. Furthermore, this assay endpoint can be referred to as a primary readout, because this assay has produced multiple assay endpoints where this one serves a reporter gene function. To generalize the intended target to other relatable targets, this assay endpoint is annotated to the nuclear receptor intended target family, where the subfamily is non-steroidal.
Human liver HepG2 cells are transiently transfected with multiple reporter transcription units (MRTUs) in 6-well plates using FuGene 6 reagent (Roche; 3 ml FuGene/1 mg DNA). The MRTU constructs are regulated by a cis-regulating element (promoter). […] A major difference between the CIS and TRANS system is that in CIS activities of endogenous TFs are measured, whereas the TRANS assay evaluates changes in activities of exogenous, chimeric NR-Gal4 proteins. […] At the end of 24 hour incubation, total RNA was isolated using TriZol reagent (Invitrogen). The isolated RNA is then reverse-transcribed using oligo(dT) primer and Mo-MLV reverse transcriptase (Invitrogen) with DNAse I (Ambion) treatment for 30 min. The one-tenth of the produced cDNA was amplified by PCR using Taq DNA polymerase (Invitrogen) and two reporter sequence-specific primers. The PCR products were fluorescently labeled by primer extension with 6-arboxyfluorescein (6-FAM) 5'-labeled reporter sequence-specific primer (2 min at 95 C, 20 s at 68 C and 10 min at 72 C) and these products were digested with 5U of HpaI (New England Biolabs) for 2h at 37 C. The fragments were purified using Qiaquick PCR columns (Qiagen), analyzed on an ABI 3130xL genetic analyzer (Applied Biosystems) with peak positions identified by using a set of X-rhodamine (ROX)-labeled MapMarker1000 molecular weight standards (BioVentures). The raw capillary electrophoresis data was processed using Attagraph software (Attagene).

human Thyroid Receptor alpha (THRa1), THRA (gene 7067), sequence (P10827 whole entry, looked up): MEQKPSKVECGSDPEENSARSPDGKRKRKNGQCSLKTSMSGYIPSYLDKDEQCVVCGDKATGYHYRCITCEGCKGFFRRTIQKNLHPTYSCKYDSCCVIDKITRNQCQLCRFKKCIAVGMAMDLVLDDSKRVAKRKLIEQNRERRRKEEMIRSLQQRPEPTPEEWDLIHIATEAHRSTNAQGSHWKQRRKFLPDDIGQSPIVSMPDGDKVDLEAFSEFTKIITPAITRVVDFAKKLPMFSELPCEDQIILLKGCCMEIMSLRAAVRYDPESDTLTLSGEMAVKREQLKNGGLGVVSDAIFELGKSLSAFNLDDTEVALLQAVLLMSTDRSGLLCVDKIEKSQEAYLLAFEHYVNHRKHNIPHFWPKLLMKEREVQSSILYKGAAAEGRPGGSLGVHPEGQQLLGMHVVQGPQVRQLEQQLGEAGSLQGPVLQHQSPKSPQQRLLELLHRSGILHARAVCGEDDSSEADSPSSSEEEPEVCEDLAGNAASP

Row | Structure (SMILES) | outcome
1 | CCOCN(C(=O)CS(=O)(=O)O)c1c(C)cccc1CC | inactive
2 | C=C(C)CCCC | inactive
3 | Nc1c(Br)cc([N+](=O)[O-])cc1Br | inactive
4 | CC(C)Nc1ccc(NC(C)C)c2c1C(=O)c1ccccc1C2=O | inactive
5 | Nc1cccnc1N | inactive
6 | CCCCOC(=O)[C@H](C)O | inactive
7 | O=C(O)C(F)(F)OC(F)(F)C(F)(F)OC(F)(F)C(F)(F)OC(F)(F)F | inactive
8 | CSc1ccc(Cl)cc1 | inactive
9 | OCCCc1cccnc1 | inactive
10 | OCCCC(F)(F)C(F)(F)C(F)(F)C(F)(F)C(F)(F)C(F)(F)C(F)(F)C(F)(F)F | inactive
11 | CC(O)C#CC(C)O (stereo not given) | inactive
12 | CCC(=O)OC(C)c1ccccc1 (stereo not given) | inactive
13 | N#CCCOCCC#N | inactive
14 | O=S(=O)(O)CCC(F)(F)C(F)(F)C(F)(F)C(F)(F)F | inactive
15 | CNS(=O)(=O)C(F)(F)C(F)(F)C(F)(F)C(F)(F)C(F)(F)C(F)(F)C(F)(F)C(F)(F)F | inactive
16 | Brc1ccccn1 | inactive
17 | O=C=NCc1cccc(CN=C=O)c1 | inactive
18 | CCOCOCC | inactive
19 | CCN(CC)c1ccc(N=Nc2ccccc2)cc1 | inactive
20 | Cc1cccc(C)n1 | inactive

Row | Structure (SMILES) | outcome
21 | O=C1C=CC(=O)N1c1ccccc1 | inactive
22 | C[C@]12CC[C@H]3C(=CCc4cc(O)ccc43)[C@@H]1CCC2=O | inactive
23 | O=C1OC(=O)c2ccc3c4c(ccc1c24)C(=O)OC3=O | inactive
24 | CCCCC(CC)COC(=O)c1ccc(N(C)C)cc1 (stereo not given) | inactive
25 | Cc1ccc(O)c(-n2nc3ccccc3n2)c1 | inactive
26 | CCN(CCO)S(=O)(=O)C(F)(F)C(F)(F)C(F)(F)C(F)(F)C(F)(F)C(F)(F)C(F)(F)C(F)(F)F | inactive
27 | O=C(O)C(F)(F)C(F)(F)C(F)(F)C(=O)O | inactive
28 | COC(F)(C(F)F)C(F)(F)F (stereo not given) | inactive
29 | CCCCCCCCCCCCC[N+](C)(C)Cc1ccccc1 | inactive
30 | FC(F)(F)C(F)(F)C(F)(F)C(F)(F)C(F)(F)C(F)(F)C(F)(F)CCI | inactive
31 | NS(=O)(=O)C(F)(F)C(F)(F)C(F)(F)C(F)(F)C(F)(F)C(F)(F)F | inactive
32 | CCCCOC(=O)C(C)O (stereo not given) | inactive
33 | CC(C)(C)C(=O)C1C(=O)c2ccccc2C1=O | inactive
34 | O=C(c1ccccc1)c1ccc(O)cc1O | inactive
35 | Oc1ccc2c(c1)CCC2 | inactive
36 | O=C(Cl)C(F)(F)C(F)(F)C(F)(F)C(F)(F)C(F)(F)C(F)(F)C(F)(F)F | inactive
37 | O=C(c1ccccc1)c1ccc(Cl)cc1 | inactive
38 | CN(N=O)C(=O)N[C@@H]1[C@@H](O)[C@H](O)[C@@H](CO)O[C@@H]1O | inactive
39 | CN(C)C(C)(C)CO | inactive
40 | COCCOCCC[Si](C)(O[Si](C)(C)C)O[Si](C)(C)C | inactive
